# From PMC9911399, “Two distinct binding modes provide the RNA-binding protein RbFox with extraordinary sequence specificity”
# Numbering of substitutions follows the chain as printed; changes in the protein carry UniProt numbers. The full ranking holds about 16,000 sequences; the median of “ka relative to ugcaugu” is about 0.096, and the highest 2% start at about 0.35. Shown is part of a subset that was picked to be rich in the highest values.
# T1: RBFOX1 RRM RbFoxmut (Fox-RRM*) (Homo sapiens, UniProt Q9NWB1 109-208, R118D;E147R;N151S;E152T)
# T1 sequence: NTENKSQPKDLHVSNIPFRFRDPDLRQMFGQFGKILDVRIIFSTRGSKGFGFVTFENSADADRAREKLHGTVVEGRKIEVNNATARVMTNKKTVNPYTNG
# B1: GCGUAUC (DNA:RNA)
# RNA: GGGAGACCGGAAUUCAGAUUGUCCGCGUAUCUUAAAUCCCGUCGUAGCCACCA
# DNA 1: CAATCTGAATTCCGGTCTCCC
# DNA 2: TGGTGGCTACGACGGGATT
# B2: CCGUAUC (DNA:RNA)
# RNA: B1 RNA with G25C
# DNA 1: CAATCTGAATTCCGGTCTCCC
# DNA 2: TGGTGGCTACGACGGGATT
# B3: UUGUAUC (DNA:RNA)
# RNA: B1 RNA with G25U, C26U
# DNA 1: CAATCTGAATTCCGGTCTCCC
# DNA 2: TGGTGGCTACGACGGGATT
# B4: UAUCUUG (DNA:RNA)
# RNA: B1 RNA with G25U, C26A, G27U, U28C, A29U, C31G
# DNA 1: CAATCTGAATTCCGGTCTCCC
# DNA 2: TGGTGGCTACGACGGGATT
# B5: GUGUAUC (DNA:RNA)
# RNA: B1 RNA with C26U
# DNA 1: CAATCTGAATTCCGGTCTCCC
# DNA 2: TGGTGGCTACGACGGGATT
# B6: GUAUCUC (DNA:RNA)
# RNA: B1 RNA with C26U, G27A, A29C
# DNA 1: CAATCTGAATTCCGGTCTCCC
# DNA 2: TGGTGGCTACGACGGGATT
# B7: CAAGCAG (DNA:RNA)
# RNA: GGGAGACCGGAAUUCAGAUUGUCCCAAGCAGUUAAAUCCCGUCGUAGCCACCA
# DNA 1: CAATCTGAATTCCGGTCTCCC
# DNA 2: TGGTGGCTACGACGGGATT
# B8: CACGUCU (DNA:RNA)
# RNA: B7 RNA with A27C, C29U, A30C, G31U
# DNA 1: CAATCTGAATTCCGGTCTCCC
# DNA 2: TGGTGGCTACGACGGGATT
# B9: CUGGAUG (DNA:RNA)
# RNA: B7 RNA with A26U, A27G, C29A, A30U
# DNA 1: CAATCTGAATTCCGGTCTCCC
# DNA 2: TGGTGGCTACGACGGGATT
# B10: CUGGAGA (DNA:RNA)
# RNA: B7 RNA with A26U, A27G, C29A, A30G, G31A
# DNA 1: CAATCTGAATTCCGGTCTCCC
# DNA 2: TGGTGGCTACGACGGGATT
# B11: UGCGCGA (DNA:RNA)
# RNA: B7 RNA with C25U, A26G, A27C, A30G, G31A
# DNA 1: CAATCTGAATTCCGGTCTCCC
# DNA 2: TGGTGGCTACGACGGGATT
# B12: UGCGAUC (DNA:RNA)
# RNA: B1 RNA with G25U, C26G, G27C, U28G
# DNA 1: CAATCTGAATTCCGGTCTCCC
# DNA 2: TGGTGGCTACGACGGGATT
# B13: UGGGAGA (DNA:RNA)
# RNA: B1 RNA with G25U, C26G, U28G, U30G, C31A
# DNA 1: CAATCTGAATTCCGGTCTCCC
# DNA 2: TGGTGGCTACGACGGGATT
# B14: UGGGAUG (DNA:RNA)
# RNA: B1 RNA with G25U, C26G, U28G, C31G
# DNA 1: CAATCTGAATTCCGGTCTCCC
# DNA 2: TGGTGGCTACGACGGGATT
# B15: UGCGAUG (DNA:RNA)
# RNA: B7 RNA with C25U, A26G, A27C, C29A, A30U
# DNA 1: CAATCTGAATTCCGGTCTCCC
# DNA 2: TGGTGGCTACGACGGGATT
# B16: CGGAUGU (DNA:RNA)
# RNA: B7 RNA with A26G, A27G, G28A, C29U, A30G, G31U
# DNA 1: CAATCTGAATTCCGGTCTCCC
# DNA 2: TGGTGGCTACGACGGGATT
# B17: UGGAUUU (DNA:RNA)
# RNA: B1 RNA with G25U, C26G, U28A, A29U, C31U
# DNA 1: CAATCTGAATTCCGGTCTCCC
# DNA 2: TGGTGGCTACGACGGGATT
# B18: UGGGGGA (DNA:RNA)
# RNA: B7 RNA with C25U, A26G, A27G, C29G, A30G, G31A
# DNA 1: CAATCTGAATTCCGGTCTCCC
# DNA 2: TGGTGGCTACGACGGGATT
# B19: UGGAUGU (DNA:RNA)
# RNA: B1 RNA with G25U, C26G, U28A, A29U, U30G, C31U
# DNA 1: CAATCTGAATTCCGGTCTCCC
# DNA 2: TGGTGGCTACGACGGGATT
# B20: CCCUGGA (DNA:RNA)
# RNA: B1 RNA with G25C, G27C, A29G, U30G, C31A
# DNA 1: CAATCTGAATTCCGGTCTCCC
# DNA 2: TGGTGGCTACGACGGGATT
# Biological target: T1, RBFOX1 RRM RbFoxmut (Fox-RRM*)
# Experiment: EMSA; HiTS-Eq, 1 nM pool, 10 min; buffer printed only for the single-RNA assays: 10 mM Tris pH 7.5, 150 mM NaCl, 3.4 mM EDTA, 0.001% NP-40, 30 C
# Conditions: tags: His6 N-terminal (pET28a); label: 5' 32P
# Outline: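 Purified RbFox RRM, wild type or mutant, was incubated for 10 min in 50 µL with 1 nM of a 5′-radiolabelled RNA pool carrying 7 randomized nucleotides, whose flanks were annealed to DNA oligonucleotides, over a series of increasing protein concentrations. Unbound RNA was resolved on 8% native PAGE, cut out, reverse-transcribed, barcoded by PCR and sequenced on an Illumina HiSeq 2500. Relative association constants were derived from changes in read counts for each RNA species versus the control reaction and normalised to the cognate motif.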
row,Binder,binding signal
1,B1,0.194 KA relative to UGCAUGU
2,B2,0.163 KA relative to UGCAUGU
3,B3,0.523 KA relative to UGCAUGU
4,B4,0.0958 KA relative to UGCAUGU
5,B5,0.424 KA relative to UGCAUGU
6,B6,0.0751 KA relative to UGCAUGU
7,B7,0.0856 KA relative to UGCAUGU
8,B8,0.0849 KA relative to UGCAUGU
9,B9,0.646 KA relative to UGCAUGU
10,B10,0.0675 KA relative to UGCAUGU
11,B11,0.0898 KA relative to UGCAUGU
12,B12,0.286 KA relative to UGCAUGU
13,B13,0.137 KA relative to UGCAUGU
14,B14,0.691 KA relative to UGCAUGU
15,B15,0.493 KA relative to UGCAUGU
16,B16,0.281 KA relative to UGCAUGU
17,B17,0.0654 KA relative to UGCAUGU
18,B18,0.102 KA relative to UGCAUGU
19,B19,0.756 KA relative to UGCAUGU
20,B20,0.0858 KA relative to UGCAUGU
